Records with an inconclusive call do not appear. Where a call stands in place of a potency, no number is given. A number with no mark means an inactive call. Active and inactive are the calls of the source. Calls follow the shape of the dose curve; as a rule, active = well fitted curve in the direction sought with a large enough effect in the repeat runs; inconclusive = weak or mixed curves; inactive = no such curve, though single readings can be large; an effect the other way counts as inactive or inconclusive.
How the values were obtained:
[1] = qHTS RealTime-Glo MT Cell Viability Assay in HEK293 cells - 16 hour (AID 1224872); also: nearly all actives have a fitted effect of over 50% in size; also: potency is read from the fitted curve at half-maximal effect
Summary of the method: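 Assay medium contained NanoLuc luciferase plus cell-permeant prosubstrate, added with HEK293 cells at 600 cells/well. After 5 h at 37 C/5% CO2 compounds were added; plates stayed at 37 C for 40 h with serial luminescence reads.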

[2] = qHTS RealTime-Glo MT Cell Viability Assay in HepG2 cells - 8 hour (AID 1224873); also: nearly all actives have a fitted effect of over 55% in size; also: potency is read from the fitted curve at half-maximal effect
Summary of the method: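 HepG2 cells mixed with RealTime-Glo MT reagents (NanoLuc plus cell-permeant prosubstrate) were seeded at 600 cells/well, incubated 5 h at 37 C/5% CO2, then pinned with compounds in DMSO; nonlytic luminescence tracked viability during 40 h treatment.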

[3] = A CellTox Green Cytotoxicity Assay to monitor cytotoxicity in HEK293 cells - 24 hour (AID 1224875); also: nearly all actives have a fitted effect of over 45% in size; also: potency is read from the fitted curve at half-maximal effect
Summary of the method: (§1)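 Seeding of HEK293 cells together with cytotoxicity dye preceded a 5 h incubation at 37 C/5% CO2. Test compounds in DMSO were then added and fluorescence monitored across 40 h.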

[4] = A CellTox Green Cytotoxicity Assay to monitor cytotoxicity in HepG2 cells - 16 hour (AID 1224876); also: nearly all actives have a fitted effect of over 45% in size; also: potency is read from the fitted curve at half-maximal effect
Summary of the method: (§2)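 Nonlytic assay: viable cells exclude the dye, so fluorescence scales with cell death. HepG2 at 600 cells/well, compounds added after 5 h, signal read across 40 h.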

[5] = qHTS RealTime-Glo MT Cell Viability Assay in HepG2 cells - 32 hour (AID 1224877); also: nearly all actives have a fitted effect of over 55% in size; also: potency is read from the fitted curve at half-maximal effect
Summary of the method: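 qHTS, HepG2, 600 cells/well, RealTime-Glo (NanoLuc + prosubstrate) added with cells; 5 h preincubation; DMSO compound addition; 37 C; luminescence at 0/8/16/24/32/40 h.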

[6] = A CellTox Green Cytotoxicity Assay to monitor cytotoxicity in HepG2 cells - 24 hour (AID 1224878); also: nearly all actives have a fitted effect of over 45% in size; also: potency is read from the fitted curve at half-maximal effect
Summary of the method: as §2

[7] = A CellTox Green Cytotoxicity Assay to monitor cytotoxicity in HepG2 cells - 40 hour (AID 1224879); also: nearly all actives have a fitted effect of over 40% in size; also: potency is read from the fitted curve at half-maximal effect
Summary of the method: as §2

[8] = qHTS RealTime-Glo MT Cell Viability Assay in HEK293 cells - 0 hour (AID 1224880); also: top concentration of the series differs between compounds; nearly all actives have a fitted effect of over 45% in size
Summary of the method: (§3)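 Tox21 screen in HEK293 using RealTime-Glo MT chemistry, with cells and reagent co-dispensed. Luminescence proportional to viable cell number was captured at intervals during 40 h compound exposure at 37 C.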

[9] = A CellTox Green Cytotoxicity Assay to monitor cytotoxicity in HEK293 cells - 40 hour (AID 1224871); also: nearly all actives have a fitted effect of over 45% in size
Summary of the method: as §1

[10] = qHTS RealTime-Glo MT Cell Viability Assay in HEK293 cells - 40 hour (AID 1224874); settings: RealTime-Glo luminescence; max response: hits give low values; also: nearly all actives have a fitted effect of over 50% in size; also: potency is read from the fitted curve at half-maximal effect
Summary of the method: as §3

For CCCC1CCC(=O)CC1, the Potency [1] was “inactive”, the Potency [2] was “inactive” and the Potency [3] was “inactive”. For the same molecule, the Potency [4] was “inactive”, the Potency [5] was “inactive” and the Potency [6] was “inactive”. For the same molecule, the Potency [7] was “inactive” and the Potency [8] was “inactive”.

For C#C[C@]1(OC(C)=O)CC[C@H]2[C@@H]3CCC4=C/C(=N/O)CC[C@@H]4[C@H]3CC[C@@]21CC, the Potency [9] was “inactive”, the Potency [2] was “inactive” and the Potency [3] was “inactive”. For the same molecule, the Potency [5] was “inactive”, the Potency [6] was “inactive” and the Potency [7] was “inactive”.

With CCOC(=O)Cn1cccc1-c1nc(-c2ccc(OC)cc2)c(-c2ccc(OC)cc2)s1 the Potency [9] was “inactive”, the max response [10] was -5.42% and the Potency [3] was “inactive”. For the same molecule, the Potency [4] was “inactive”, the Potency [6] was “inactive” and the Potency [7] was “inactive”. For the same molecule, the Potency [8] was “inactive”.

In the case of Nc1nc(-c2ccccc2)cs1, the Potency [1] is reported as “inactive”, the Potency [2] is reported as “inactive” and the max response [10] is reported as -6.02%. For the same molecule, the Potency [3] was “inactive”, the Potency [4] was “inactive” and the Potency [5] was “inactive”. The Potency [6] was “inactive”, the Potency [7] was “inactive” and the Potency [8] was “inactive”.

For O=C(O)c1cc(=O)c2ccccc2o1, the Potency [9] was “inactive”, the Potency [2] was “inactive” and the Potency [3] was “inactive”. The Potency [5] was “inactive”, the Potency [6] was “inactive” and the Potency [7] was “inactive”. For the same molecule, the Potency [8] was “inactive”.

With CCC(=O)OC(=O)CC the Potency [1] was “inactive”, the Potency [2] was “inactive” and the max response [10] was 0.495%. The Potency [3] was “inactive”, the Potency [4] was “inactive” and the Potency [5] was “inactive”. The Potency [6] was “inactive”, the Potency [7] was “inactive” and the Potency [8] was “inactive”.

For COc1c(C)c2c(c(O)c1C/C=C(\C)CCC(=O)OCCN1CCOCC1)C(=O)OC2, the Potency [1] was “inactive”, the Potency [2] was “inactive” and the Potency [3] was “inactive”. The Potency [4] was “inactive”, the Potency [5] was “inactive” and the Potency [6] was “inactive”. The Potency [7] was “inactive” and the Potency [8] was “inactive”.

In the case of C=C(C)c1cccc(C(=C)C)c1, the Potency [1] is reported as “inactive”, the Potency [2] is reported as “inactive” and the max response [10] is reported as -0.359%. For the same molecule, the Potency [3] was “inactive”, the Potency [5] was “inactive” and the Potency [6] was “inactive”. The Potency [7] was “inactive” and the Potency [8] was “inactive”.

For CCO[C@@H]1O[C@H](C(COCc2ccccc2)OCc2ccccc2)[C@H](OCc2ccccc2)[C@H]1O (stereo partly drawn), the Potency [9] was “inactive”, the Potency [3] was “inactive” and the Potency [4] was “inactive”. For the same molecule, the Potency [5] was “inactive”, the Potency [6] was “inactive” and the Potency [8] was “inactive”.

With S=C([S-])NCCNC(=S)[S-].S=C([S-])NCCNC(=S)[S-].[Mn+2].[Zn+2] the Potency [9] was “inactive”, the Potency [2] was “inactive” and the Potency [3] was “inactive”. The Potency [4] was “inactive”, the Potency [5] was “inactive” and the Potency [6] was “inactive”. For the same molecule, the Potency [7] was “inactive” and the Potency [8] was “inactive”.

For CC1(C)CC(O)CC(C)(C)N1, the Potency [1] was “inactive”, the Potency [2] was “inactive” and the max response [10] was -4.64%. For the same molecule, the Potency [3] was “inactive”, the Potency [4] was “inactive” and the Potency [5] was “inactive”. For the same molecule, the Potency [6] was “inactive”, the Potency [7] was “inactive” and the Potency [8] was “inactive”.

In the case of O=C(Oc1ccccc1)Oc1ccccc1, the Potency [1] is reported as “inactive”, the Potency [2] is reported as “inactive” and the max response [10] is reported as -21%. The Potency [3] was “inactive”, the Potency [4] was “inactive” and the Potency [5] was 48.8 µM (active). For the same molecule, the Potency [6] was “inactive”, the Potency [7] was “inactive” and the Potency [8] was “inactive”.

In the case of CCN(CC)C(=O)c1cc(S(=O)(=O)Cc2ccccc2)c(N2CCC(c3ccccc3)CC2)cc1N(CC)CCN(C)C, the Potency [1] is reported as 15.3 µM (active), the Potency [2] is reported as 17.2 µM (active) and the Potency [10] is reported as 7.67 µM (active). For the same molecule, the Potency [3] was 19.3 µM (active), the Potency [4] was 17.2 µM (active) and the Potency [5] was 17.2 µM (active). The Potency [6] was 17.2 µM (active), the Potency [7] was 13.6 µM (active) and the Potency [8] was “inactive”.

With Cl[Si](Cl)(c1ccccc1)c1ccccc1 the Potency [1] was “inactive”, the Potency [2] was “inactive” and the max response [10] was -3.91%. For the same molecule, the Potency [4] was “inactive”, the Potency [5] was “inactive” and the Potency [6] was “inactive”. The Potency [7] was “inactive” and the Potency [8] was “inactive”.

In the case of CC[N+](CC)(CC)CCOC(=O)C(C1CCCC1)C1CCCC1, the Potency [9] is reported as “inactive”, the Potency [2] is reported as “inactive” and the Potency [3] is reported as “inactive”. For the same molecule, the Potency [4] was “inactive”, the Potency [5] was “inactive” and the Potency [6] was “inactive”. The Potency [7] was “inactive” and the Potency [8] was “inactive”.

In the case of CCCCCCCCCCC[C@@H](C[C@@H]1OC(=O)[C@H]1CCCCCC)OC(=O)[C@H](CC(C)C)NC=O, the Potency [1] is reported as 13.4 µM (active), the Potency [2] is reported as “inactive” and the Potency [10] is reported as 6.74 µM (active). For the same molecule, the Potency [3] was “inactive”, the Potency [4] was “inactive” and the Potency [5] was “inactive”. For the same molecule, the Potency [6] was “inactive”, the Potency [7] was 19 µM (active) and the Potency [8] was “inactive”.

For O=S(=O)(O)c1ccc(N=Nc2c(O)ccc3ccccc23)cc1, the Potency [9] was “inactive”, the Potency [3] was “inactive” and the Potency [4] was “inactive”. For the same molecule, the Potency [6] was “inactive”, the Potency [7] was “inactive” and the Potency [8] was “inactive”.

For CCC(C)n1ncn(-c2ccc(N3CCN(c4ccc(OC[C@H]5CO[C@](Cn6cncn6)(c6ccc(Cl)cc6Cl)O5)cc4)CC3)cc2)c1=O (stereo partly drawn), the Potency [9] was “inactive”, the Potency [2] was “inactive” and the Potency [3] was “inactive”. The Potency [4] was “inactive”, the Potency [6] was “inactive” and the Potency [7] was “inactive”. The Potency [8] was “inactive”.

With OC12N=C(c3ccccc3)SC1Cc1cc(Cl)ccc12 (stereo not drawn) the Potency [9] was “inactive”, the Potency [2] was “inactive” and the Potency [3] was “inactive”. The Potency [4] was “inactive”, the Potency [5] was “inactive” and the Potency [8] was “inactive”.

In the case of CCC(=O)C(=O)CC, the Potency [9] is reported as “inactive”, the Potency [2] is reported as “inactive” and the Potency [3] is reported as “inactive”. For the same molecule, the Potency [4] was “inactive”, the Potency [5] was “inactive” and the Potency [6] was “inactive”. The Potency [7] was “inactive” and the Potency [8] was “inactive”.

With O=[N+]([O-])c1ccc(O)cc1C(F)(F)F the Potency [1] was “inactive”, the Potency [2] was “inactive” and the Potency [3] was “inactive”. For the same molecule, the Potency [4] was “inactive” and the Potency [6] was “inactive”.

For CC(CCc1ccccc1)NCC(O)c1ccc(O)c(C(N)=O)c1 (stereo not drawn), the Potency [1] was “inactive”, the Potency [2] was “inactive” and the Potency [3] was “inactive”. The Potency [4] was “inactive”, the Potency [5] was “inactive” and the Potency [6] was “inactive”. For the same molecule, the Potency [7] was “inactive” and the Potency [8] was “inactive”.

Reference: PubChem BioAssay (Tox21)
